# PubChem BioAssay
# Active and inactive are the calls of the source.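 How the source made its calls, unless noted: active means visual image review flags a hit and inhibition of aggregation exceeds 20%; inconclusive means visual hit but inhibition at or below 20%; inactive means no hit on visual image review.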
# What was measured:
# [1] = inhibitors of TNFa-induced NFkB p65 translocation, primary screen, imaging, HUVEC, MLSMR starter and 10KST1 sets (AID 438;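 active means inhibition above 20% together with a positive visual image hit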;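 further: compound added about 3h40 before a 20 min TNFalpha stimulation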;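 on inhibition: signal is the nuclear over cytoplasmic p65 intensity ratio per well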); details: HUVEC TNFa-induced p65 nuclear translocation; cell count: measured here: nuclei count (cytotoxicity indicator), at 2.08 µM; inhibition: at 2 µM, stronger effect = higher value, 0% TNFa-plus-vehicle, 100% no-TNFa wells
# [2] = inhibitors of mutant huntingtin aggregation, primary screen, imaging, exon1htt(103Q)mCFP cells, high-content imaging (AID 483); details: exon1htt(103Q)mCFP cell line, aggregate imaging, at 2 µM; inhibition of aggregation: stronger effect = higher value; nuclei count: measured here: cell count, toxicity;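 further: compound exposure lasted 3 days before fixation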;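 on nuclei count: percent of the per-plate median nuclei count of sample wells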
# [3] = inhibitors of E-selectin induction by TNFa, primary screen, imaging, HUVEC, immunofluorescence, MLSMR starter and 10KST1 sets (AID 487;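 active means visually confirmed hit in the image check and inhibition above 20%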;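 on inhibition: signal is fraction of cell area covered by stained E-selectin grains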;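 on nuclei count: 100% = median nuclei count of all wells on the same plate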); details: HUVEC TNFalpha-induced E-selectin immunofluorescence imaging, at 2 µM; inhibition: stronger effect = higher value; nuclei count: measured here: cell number, toxicity
# [4] = target: Voltage-gated potassium channel subunit beta-2 (Rattus norvegicus) (UniProt P62483); assay: KvBeta enzyme negative modulators, primary screen, biochemical, NADPH fluorescence (AID 622;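 active means fluorescence slope higher than the sample average by over 3 SD, cut at about -0.22 in these data, passing the limit was not always enough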;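 further: slope of raw intensity against log time taken from 70 to 1610 s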); details: recombinant KvBeta, 4-cyanobenzaldehyde reduction, at 10 µM, stronger effect = higher value
# [5] = target: Voltage-gated potassium channel subunit beta-2 (Rattus norvegicus) (UniProt P62483); assay: KvBeta positive modulators, primary screen, biochemical, NADPH fluorescence (AID 623;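 active means NADPH fluorescence slope more negative than the mean of all samples by about 3 SD, 99.7% confidence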;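 further: fluorescence intensity change per second fitted from 20 to 320 s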); details: Recombinant KvBeta, NADPH fluorescence decrease slope, 10 min; at 10 µM; stronger effect = lower value
# [6] = target: Alpha-2C adrenergic receptor (Homo sapiens) (UniProt P18825); assay: modulators of alpha2C/GIRK thallium flux, primary screen, cell-based, HEK293 alpha2C/GIRK1/2 (AID 624;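 active means fluorescence slope after compound addition differing from the mean of all screened samples at 99.7% confidence, in either direction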;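 further: slope of fluorescence ratio to pre-addition baseline per second over 15 to 24 s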); details: thallium flux BTC fluorescence, at 10 µM, actives lie on both sides
# [7] = inhibitors of Sendai virus-induced IRF3 signaling, primary screen, TLR/RLR signaling modifier project, cell-based, Sendai virus stimulus, luciferase, 10K MLSCN set (AID 602276;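 active means inhibition at or above 50% at 10 µM; inactive means inhibition below 50%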;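 further: firefly luciferase from ISG56 promoter only with Renilla not read in this screen; 0% = Sendai virus plus DMSO and 100% = medium plus DMSO without virus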); details: HEK293 RL24 IRF3 luciferase reporter, at 10 µM, stronger effect = higher value
# [8] = inhibitors of poly I:C-induced TLR3 signaling, primary screen, cell-based, poly I:C stimulus, luciferase, 10K MLSCN set (AID 602277;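 active means inhibition of the reporter signal at or above 50%; inactive means inhibition below 50%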); details: HEK293-TLR3 RL24 IRF3 luciferase reporter, at 10 µM, stronger effect = higher value
# Sequence of Alpha-2C adrenergic receptor (Homo sapiens) (P18825 whole entry, looked up): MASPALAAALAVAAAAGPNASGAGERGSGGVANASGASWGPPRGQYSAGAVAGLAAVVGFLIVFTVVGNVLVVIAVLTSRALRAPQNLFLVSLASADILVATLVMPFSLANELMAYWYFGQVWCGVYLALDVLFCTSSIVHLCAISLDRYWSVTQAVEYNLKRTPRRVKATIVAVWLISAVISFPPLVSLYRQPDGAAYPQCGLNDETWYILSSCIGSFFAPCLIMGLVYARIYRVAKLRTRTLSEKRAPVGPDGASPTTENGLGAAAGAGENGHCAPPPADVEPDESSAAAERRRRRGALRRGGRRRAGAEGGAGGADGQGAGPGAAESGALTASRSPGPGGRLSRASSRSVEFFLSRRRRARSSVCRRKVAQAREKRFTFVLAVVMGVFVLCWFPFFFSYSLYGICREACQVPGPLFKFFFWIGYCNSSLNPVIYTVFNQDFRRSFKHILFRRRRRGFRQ
# Sequence of Voltage-gated potassium channel subunit beta-2 (Rattus norvegicus) (P62483 whole entry, looked up): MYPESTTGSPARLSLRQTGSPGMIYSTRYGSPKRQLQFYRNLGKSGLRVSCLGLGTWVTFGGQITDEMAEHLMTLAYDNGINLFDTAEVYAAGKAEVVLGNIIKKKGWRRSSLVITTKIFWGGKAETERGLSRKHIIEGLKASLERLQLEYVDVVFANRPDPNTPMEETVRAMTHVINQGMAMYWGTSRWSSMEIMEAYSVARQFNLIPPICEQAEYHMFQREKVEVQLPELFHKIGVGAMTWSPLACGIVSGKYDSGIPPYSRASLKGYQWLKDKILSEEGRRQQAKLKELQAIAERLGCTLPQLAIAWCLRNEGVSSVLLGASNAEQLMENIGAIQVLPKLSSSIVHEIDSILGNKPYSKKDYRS
SMILES,cell count [1],inhibition [1],inhibition of aggregation [2],nuclei count [2] [%],inhibition [3],nuclei count [3] [%],fluorescence slope [4],NADPH fluorescence slope [5],slope [6],inhibition [7],inhibition [8]
CCN(C(C)=O)c1nnc(CSc2nc3ccccc3s2)s1,531,-15.2% (inactive),10.2% (inactive),96.4,-11.6% (inactive),119,-0.475 (inactive),2.8e-05 (inactive),0.00523 (inactive),-76.7% (inactive),-233% (inactive)
COc1ccc(NC(=O)c2cnc3n(c2=O)CCS3)cc1OC,484,-3.4% (inactive),-15% (inactive),92.4,-9.5% (inactive),98.8,-0.515 (inactive),-3.9e-05 (inactive),0.00659 (inactive),-2.41% (inactive),-20.9% (inactive)
Cc1c(NC(=O)c2nn(C)c(=O)c3ccccc23)c(=O)n(-c2ccccc2)n1C,426,4.2% (inactive),-1.2% (inactive),98.9,-56.3% (inactive),136,-0.496 (inactive),-1.3e-05 (inactive),0.00499 (inactive),0.784% (inactive),-0.356% (inactive)
COCCn1c(CN(Cc2ccccc2)Cc2ccccc2)nc2c1c(=O)n(C)c(=O)n2C,633,-19% (inactive),-10.5% (inactive),100,-48.5% (inactive),115,-0.56 (inactive),6.1e-06 (inactive),0.00386 (inactive),18.4% (inactive),23.3% (inactive)
O=C(NCc1ccccc1)C1CCN(S(=O)(=O)N2CCCCCC2)CC1,639,0% (inactive),-6.3% (inactive),106,-19.7% (inactive),112,-0.473 (inactive),5.6e-05 (inactive),0.00906 (inactive),-9.73% (inactive),-4.63% (inactive)
Cn1c(C(=O)NCCCN2CCN(c3ccc(F)cc3)CC2)cc2c(=O)n(C)c3ccccc3c21,655,1.1% (inactive),6.5% (inactive),107,-73.4% (inactive),118,-0.42 (inactive),-6.1e-05 (inactive),0.00607 (inactive),6.19% (inactive),39.1% (inactive)
CS(=O)(=O)N1CCCC(C(=O)NCCCN2CCc3ccccc3C2)C1 (stereo not drawn),228,3.4% (inactive),10.5% (inactive),83.5,35.8% (inactive),83.4,-0.54 (inactive),-1.5e-05 (inactive),0.00591 (inactive),-8.77% (inactive),5.97% (inactive)
CCN1CCN(CCNC(=O)c2cn(C(C)c3ccccc3F)nn2)CC1 (stereo not drawn),560,-29.6% (inactive),-18.1% (inactive),112,-32.9% (inactive),110,-0.61 (inactive),-1.9e-05 (inactive),0.00807 (inactive),12% (inactive),9.63% (inactive)
Cc1csc(NC(=O)CCS(=O)(=O)c2ccc(Br)cc2)n1,721,0% (inactive),-30.9% (inactive),91.7,5.7% (inactive),115,-0.609 (inactive),1.8e-05 (inactive),0.00541 (inactive),-20.4% (inactive),-7.68% (inactive)
COc1ccc(CNC(=O)c2ccc(CN3CCOCC3)cc2)cc1,645,-7.8% (inactive),-5.7% (inactive),103,7.3% (inactive),147,-0.472 (inactive),-2.6e-05 (inactive),0.00567 (inactive),7.5% (inactive),-5.55% (inactive)
COc1ccccc1N(C)S(=O)(=O)c1ccc(C(=O)NC2=NCCS2)cc1,458,10.9% (inactive),9.8% (inactive),95.4,-38% (inactive),110,-0.598 (inactive),-2.8e-05 (inactive),0.00655 (inactive),2.13% (inactive),12% (inactive)
COCCNC(=O)CN1CCN(Cc2cccc(Cl)c2)C1=O,752,-11.6% (inactive),28.6% (inactive),69.7,-47.9% (inactive),125,-0.536 (inactive),-4.6e-05 (inactive),0.00677 (inactive),6.1% (inactive),16.8% (inactive)
O=C(c1ccc(CNc2c(N3CCCC3)c(=O)c2=O)cc1)N1CCc2ccccc2C1,535,2.3% (inactive),-13.5% (inactive),100,-18.6% (inactive),108,-0.614 (inactive),2.4e-05 (inactive),0.00541 (inactive),-7.92% (inactive),4.25% (inactive)
CCCn1c(SCC(=O)N2CCc3ccccc3C2)nc2c1c(=O)n(C)c(=O)n2C,430,-9.2% (inactive),-13.1% (inactive),115,-47.7% (inactive),117,-0.303 (inactive),8.7e-06 (inactive),0.00547 (inactive),2.01% (inactive),-39% (inactive)
Cc1cc(C(=O)Nc2c(F)cc(F)cc2Br)no1,338,-3.2% (inactive),25.8% (inactive),94.4,-143% (inactive),103,-0.58 (inactive),1.4e-05 (inactive),0.0051 (inactive),3.46% (inactive),-12% (inactive)
COc1cccc(NC(=O)CSc2nnnn2C(C)C)c1,738,6.1% (inactive),-20.3% (inactive),109,-4.8% (inactive),123,-0.538 (inactive),-9e-05 (inactive),0.00723 (inactive),0.303% (inactive),-4.86% (inactive)
COC(=O)c1nc(N)sc1-c1ccccc1,592,7.2% (inactive),9.3% (inactive),99.9,4.8% (inactive),101,-0.352 (inactive),2.3e-05 (inactive),0.00535 (inactive),11.7% (inactive),37.7% (inactive)
Cc1ccnc(NS(=O)(=O)c2ccc(NC(=O)Cc3cccs3)cc2)n1,301,6.3% (inactive),0.7% (inactive),67,-83.5% (inactive),104,-0.408 (inactive),6.5e-05 (inactive),0.00546 (inactive),-4.32% (inactive),-12.1% (inactive)
O=C(c1ccc(=O)[nH]c1)N(Cc1ccco1)C1(C(=O)NC2CCCC2)CCCCC1,296,-7.1% (inactive),42.7% (active),85.1,-73.8% (inactive),104,-0.529 (inactive),-8.3e-05 (inactive),0.00538 (inactive),-75.5% (inactive),96.9% (active)
c1ccc(CCc2nc(-c3cccnc3)no2)cc1,647,3.1% (inactive),5% (inactive),93,-102% (inactive),132,-0.636 (inactive),1.1e-05 (inactive),0.00345 (inactive),-30.7% (inactive),-90.7% (inactive)
Cc1ccc2cc(C(c3nnnn3CC3CCCO3)N3CCc4ccccc4C3)c(=O)[nH]c2c1 (stereo not drawn),691,-6.9% (inactive),0.5% (inactive),78.6,-102% (inactive),120,-0.523 (inactive),-3.7e-05 (inactive),0.00473 (inactive),14% (inactive),29.9% (inactive)
COCCN(C(=O)CNC(=O)c1ccco1)C(C(=O)NC1CCCCC1)c1cccc(OC)c1 (stereo not drawn),650,-9.5% (inactive),15.9% (inactive),104,37% (inactive),101,-0.444 (inactive),-2e-05 (inactive),0.00264 (inactive),5.23% (inactive),36.9% (inactive)
COc1ccccc1-c1nc(SCc2ccccn2)n[nH]1,509,8.9% (inactive),2.6% (inactive),99.6,32.9% (inactive),96.4,-0.605 (inactive),-2.8e-05 (inactive),0.0058 (inactive),-21% (inactive),-28.9% (inactive)
O=C(CSc1ncn[nH]1)c1ccco1,746,-13.5% (inactive),-3.4% (inactive),112,13.2% (inactive),119,-0.453 (inactive),-9.5e-06 (inactive),0.00556 (inactive),18.7% (inactive),26.5% (inactive)
Cc1ccccc1NC(=O)CSc1nnc(Cc2cccn2C)n1-c1ccc(F)cc1,813,4.2% (inactive),0% (inactive),98.8,-61% (inactive),114,-0.618 (inactive),1.1e-05 (inactive),0.00577 (inactive),-3.98% (inactive),29.4% (inactive)
CCOC(=O)Cn1c(CN2CCOCC2)nc2c1c(=O)[nH]c(=O)n2C,507,-1% (inactive),-19.1% (inactive),102,-6% (inactive),118,-0.601 (inactive),-4.7e-05 (inactive),0.00569 (inactive),15.2% (inactive),27.7% (inactive)
CCN(CCCNC(=O)C1CCCN(S(=O)(=O)c2cnc[nH]2)C1)c1ccccc1 (stereo not drawn),611,21.8% (inactive),-4.7% (inactive),100,-91.6% (inactive),142,-0.507 (inactive),-2.4e-05 (inactive),0.00623 (inactive),5.83% (inactive),7.07% (inactive)
O=C(CSc1nnc(SCc2ccc(Cl)cc2)s1)N1CCN(C(=O)c2ccco2)CC1,236,42.2% (active),-21.7% (inactive),116,-194% (inactive),152,-0.519 (inactive),-0.000144 (inactive),0.00593 (inactive),-1.92% (inactive),-7.44% (inactive)
